# According to PubChem BioAssay (NCI):
# Compounds without any hit were thinned out: in the full panel of roughly 83,000, 20% have a hit.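 Treatment: one concentration, 48 hours, 96-well format. Scoring: percent growth, with anything below 10 considered active.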 Active and inactive are the calls of the source.
# Test system: RPMI-8226 leukemia
# Experiment: NCI-60 one-dose screen, 48 h (100 = growth as untreated, 0 = no growth, -100 = all killed)
# Details: 10 µM
row,Structure (SMILES),growth
1,NC(CSC(c1ccccc1)(c1ccccc1)c1cccc2ccccc12)C(=O)O (stereo not given),89.2% (inactive)
2,CC(=O)[C@H]1CC[C@]2(C)[C@@H]1CC[C@@H]1[C@@]3(C)CC(CCC#N)(CCC#N)C(=O)C(C)(C)[C@@H]3CC[C@]12C,107% (inactive)
3,NC1=NC(c2ccc(Cl)cc2)C2=C(N1)/C(=C/c1ccc(Cl)cc1)CCC2 (stereo not given),-12.4% (active)
4,C/C(=N\O)c1ccc(NC(=O)CSc2nnc(-c3ccccc3)n2-c2ccccc2)cc1,91.2% (inactive)
5,NC1=CC(=O)C(=O)c2cccnc21,73.8% (inactive)
6,C[n+]1c2ccccc2nc2ccccc21,-17.2% (active)
7,COc1cc(-c2nn(-c3ccc(NC(=O)NCCNS(=O)(=O)c4ccc(F)cc4)cc3)cc2-c2ccncc2)ccc1Cl,-21.6% (active)
8,O=C(CSc1nccc(Nc2cccc3ccccc23)n1)c1ccc(Cl)cc1,80% (inactive)
9,CCCCCCCCCCOC(c1ccccc1)c1ccccc1,96% (inactive)
10,O=C1/C=C/[C@@H](O)[C@@H]2C[C@@H](O)C[C@H]2/C=C/CCC[C@H](CCc2ccc(C(F)(F)F)cc2)O1,-8.16% (active)
11,O=C(O)c1cn(C2CC2)c2cc(N3CCN(C(=O)c4cc(-c5ccc(Cl)cc5)nc5ccccc45)CC3)c(F)cc2c1=O,81.8% (inactive)
12,CN(C)CCC1(c2ccccc2)CCN(C)C1=O (stereo not given),108% (inactive)
13,COc1ccc(Nc2cnc3cc(NS(=O)(=O)c4ccc(C)cc4)ccc3n2)cc1,106% (inactive)
14,COc1cc(-c2nn(-c3cccc(NC(=O)CCNc4ccc(N5CCOCC5)cc4)c3)cc2-c2ccncc2)ccc1Cl,15.5% (inactive)
15,COc1cccc(-c2nc3sccn3c2-c2cccc(S(C)(=O)=O)c2)c1,95.9% (inactive)
16,COc1cc(CNC(=O)C2CSC3(C)c4ccccc4C(=O)N23)cc(OC)c1OC (stereo not given),90.2% (inactive)
17,COc1cc2cc(Oc3ccc(NC(=O)c4ccc(Cl)c(C(F)(F)F)c4)cc3)c(C)nc2cc1OC,9.15% (active)
18,CN(C)CCCSc1ccccc1NC1=C(Cl)C(=O)C(Nc2ccccc2SCCCN(C)C)=C(Cl)C1=O,45.8% (inactive)
19,COc1ccc(-c2cc(-c3ccc(Cl)cc3)nc(SCCCCCCC(=O)NO)n2)cc1OC,-9.15% (active)
20,O=C(NCCNC(=O)c1ccc(F)cc1)Nc1ccc(-n2cc(-c3ccncc3)c(-c3ccc(Cl)c(O)c3)n2)cc1,-35.6% (active)

row,Structure (SMILES),growth
1,Cc1ccc(Cl)cc1NC(=O)CCl,43.8% (inactive)
2,Nc1ncc(-c2cnn(C3CCNCC3)c2)cc1-c1nc2ccccc2o1,-56% (active)
3,O=C(CCCSc1nc(-c2ccccc2)cc(-c2ccc(Cl)cc2)n1)NO,-6.47% (active)
4,COc1ccc2nc3cc(Cl)ccc3c(Nc3cc(CN4CCCC4)c(O)c(CN4CCCC4)c3)c2n1,-3.6% (active)
5,CN(C)CCOc1cccc(-c2nc3sccn3c2-c2ccnc(S(C)(=O)=O)n2)c1,94.7% (inactive)
6,Cc1ccc(C(=O)C2C(=O)C3CCC2C3)cc1 (stereo not given),99.3% (inactive)
7,COc1cc(-c2csc(NC(=O)Nc3cc(C(F)(F)F)cc(C(F)(F)F)c3)n2)cc(OC)c1OC,-6.92% (active)
8,O=C(CNc1nnc(-c2cccnc2SCc2ccccc2)s1)Nc1nc(Cl)cc(Cl)n1,108% (inactive)
9,O=C(O)c1ccc(-n2cc(CNc3ccc(Oc4ccccc4)cc3)c(-c3ccccc3)n2)cc1,73% (inactive)
10,C/C=C/C1=CN2C(=O)c3cc(OC4OC(C)C(NC)C(C)(O)C4O)c(C)c(O)c3N=C[C@@H]2C1 (stereo not given in full),7.45% (active)
11,COc1ccc(/C(C#N)=C/c2ccccc2OC)cc1,52.3% (inactive)
12,O=S(=O)(O)c1ccc(Cl)cc1,102% (inactive)
13,N#CCc1csc(Cc2ccccc2)n1,99% (inactive)
14,O=C(/C=C/C=C/c1c(C2CC2)nc2ccccc2c1-c1ccc(F)cc1)c1cccs1,-26.6% (active)
15,N#CC1=C(N)Oc2cc(N)ccc2C1c1cccnc1 (stereo not given),106% (inactive)
16,O=C(Cn1cc(CO)nn1)Nc1nc2ccccc2s1,107% (inactive)
17,CCn1c(SCCc2ccccc2)nnc1-c1nn(-c2ccc(Cl)cc2Cl)c(-c2ccc(Cl)cc2)c1C,54.1% (inactive)
18,Cc1cc(C(C#N)c2ccc(Cl)cc2)c(Cl)cc1NC(=O)c1cc(I)cc(I)c1O (stereo not given),13.8% (inactive)
19,Cn1cnc([N+](=O)[O-])c1/C=C1\Oc2ccc(Br)cc2C1=O,4.16% (active)
20,Cc1cc(Cl)ccc1Nc1nc(C(F)(F)F)ccc1C(=O)N/N=C/c1c(Cl)cccc1Cl,-15.1% (active)

# Test system: OVCAR-8 ovarian
# Experiment: as above
# Details: 10 µM
row,Structure (SMILES),growth
1,NC(CSC(c1ccccc1)(c1ccccc1)c1cccc2ccccc12)C(=O)O (stereo not given),95.1% (inactive)
2,CC(=O)[C@H]1CC[C@]2(C)[C@@H]1CC[C@@H]1[C@@]3(C)CC(CCC#N)(CCC#N)C(=O)C(C)(C)[C@@H]3CC[C@]12C,106% (inactive)
3,NC1=NC(c2ccc(Cl)cc2)C2=C(N1)/C(=C/c1ccc(Cl)cc1)CCC2 (stereo not given),41.2% (inactive)
4,C/C(=N\O)c1ccc(NC(=O)CSc2nnc(-c3ccccc3)n2-c2ccccc2)cc1,84.7% (inactive)
5,NC1=CC(=O)C(=O)c2cccnc21,76% (inactive)
6,C[n+]1c2ccccc2nc2ccccc21,10.3% (inactive)
7,COc1cc(-c2nn(-c3ccc(NC(=O)NCCNS(=O)(=O)c4ccc(F)cc4)cc3)cc2-c2ccncc2)ccc1Cl,9.18% (active)
8,O=C(CSc1nccc(Nc2cccc3ccccc23)n1)c1ccc(Cl)cc1,92.3% (inactive)
9,CCCCCCCCCCOC(c1ccccc1)c1ccccc1,103% (inactive)
10,O=C1/C=C/[C@@H](O)[C@@H]2C[C@@H](O)C[C@H]2/C=C/CCC[C@H](CCc2ccc(C(F)(F)F)cc2)O1,2.31% (active)
11,O=C(O)c1cn(C2CC2)c2cc(N3CCN(C(=O)c4cc(-c5ccc(Cl)cc5)nc5ccccc45)CC3)c(F)cc2c1=O,89.9% (inactive)
12,CN(C)CCC1(c2ccccc2)CCN(C)C1=O (stereo not given),104% (inactive)
13,COc1ccc(Nc2cnc3cc(NS(=O)(=O)c4ccc(C)cc4)ccc3n2)cc1,82.1% (inactive)
14,COc1cc(-c2nn(-c3cccc(NC(=O)CCNc4ccc(N5CCOCC5)cc4)c3)cc2-c2ccncc2)ccc1Cl,7.74% (active)
15,COc1cccc(-c2nc3sccn3c2-c2cccc(S(C)(=O)=O)c2)c1,101% (inactive)
16,COc1cc(CNC(=O)C2CSC3(C)c4ccccc4C(=O)N23)cc(OC)c1OC (stereo not given),92.4% (inactive)
17,COc1cc2cc(Oc3ccc(NC(=O)c4ccc(Cl)c(C(F)(F)F)c4)cc3)c(C)nc2cc1OC,27.7% (inactive)
18,CN(C)CCCSc1ccccc1NC1=C(Cl)C(=O)C(Nc2ccccc2SCCCN(C)C)=C(Cl)C1=O,-26.5% (active)
19,COc1ccc(-c2cc(-c3ccc(Cl)cc3)nc(SCCCCCCC(=O)NO)n2)cc1OC,51.5% (inactive)
20,O=C(NCCNC(=O)c1ccc(F)cc1)Nc1ccc(-n2cc(-c3ccncc3)c(-c3ccc(Cl)c(O)c3)n2)cc1,4.62% (active)

row,Structure (SMILES),growth
1,Cc1ccc(Cl)cc1NC(=O)CCl,88% (inactive)
2,Nc1ncc(-c2cnn(C3CCNCC3)c2)cc1-c1nc2ccccc2o1,9.55% (active)
3,O=C(CCCSc1nc(-c2ccccc2)cc(-c2ccc(Cl)cc2)n1)NO,14.2% (inactive)
4,COc1ccc2nc3cc(Cl)ccc3c(Nc3cc(CN4CCCC4)c(O)c(CN4CCCC4)c3)c2n1,10.5% (inactive)
5,CN(C)CCOc1cccc(-c2nc3sccn3c2-c2ccnc(S(C)(=O)=O)n2)c1,100% (inactive)
6,Cc1ccc(C(=O)C2C(=O)C3CCC2C3)cc1 (stereo not given),100% (inactive)
7,COc1cc(-c2csc(NC(=O)Nc3cc(C(F)(F)F)cc(C(F)(F)F)c3)n2)cc(OC)c1OC,19.4% (inactive)
8,O=C(CNc1nnc(-c2cccnc2SCc2ccccc2)s1)Nc1nc(Cl)cc(Cl)n1,118% (inactive)
9,O=C(O)c1ccc(-n2cc(CNc3ccc(Oc4ccccc4)cc3)c(-c3ccccc3)n2)cc1,92.3% (inactive)
10,C/C=C/C1=CN2C(=O)c3cc(OC4OC(C)C(NC)C(C)(O)C4O)c(C)c(O)c3N=C[C@@H]2C1 (stereo not given in full),9.18% (active)
11,COc1ccc(/C(C#N)=C/c2ccccc2OC)cc1,53.5% (inactive)
12,O=S(=O)(O)c1ccc(Cl)cc1,101% (inactive)
13,N#CCc1csc(Cc2ccccc2)n1,106% (inactive)
14,O=C(/C=C/C=C/c1c(C2CC2)nc2ccccc2c1-c1ccc(F)cc1)c1cccs1,18.1% (inactive)
15,N#CC1=C(N)Oc2cc(N)ccc2C1c1cccnc1 (stereo not given),106% (inactive)
16,O=C(Cn1cc(CO)nn1)Nc1nc2ccccc2s1,99.4% (inactive)
17,CCn1c(SCCc2ccccc2)nnc1-c1nn(-c2ccc(Cl)cc2Cl)c(-c2ccc(Cl)cc2)c1C,84.5% (inactive)
18,Cc1cc(C(C#N)c2ccc(Cl)cc2)c(Cl)cc1NC(=O)c1cc(I)cc(I)c1O (stereo not given),53.4% (inactive)
19,Cn1cnc([N+](=O)[O-])c1/C=C1\Oc2ccc(Br)cc2C1=O,77.8% (inactive)
20,Cc1cc(Cl)ccc1Nc1nc(C(F)(F)F)ccc1C(=O)N/N=C/c1c(Cl)cccc1Cl,9.98% (active)
